Laboratory results published in the supplement of paper PMC4466140.

B1: unnamed (peptide)
chain: SKAKRPKFLLDLQIK
B2: unnamed (peptide)
chain: QRKSLRRPTLSKPAV

target: AgAbp1; assay: SPOT peptide array binding signal intensity (averaged, normalized) (arbitrary units (background-subtracted, floor 0; scale differs between SH3 domains)); higher = stronger binding of the SH3 domain to the peptide
Protocol: (§1)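 GST-tagged SH3 domains from S. cerevisiae (Sc), A. gossypii (Ag), C. albicans (Ca) and S. pombe (Sp) were incubated at 10 ug/ml overnight at 4 C on cellulose SPOT membranes carrying 292 synthetic 15-mer peptides mined from the S. cerevisiae proteome (cysteines replaced by serines). Binding was detected with anti-GST antibody, HRP secondary and chemiluminescence, quantified with Genespotter, and reported as normalized spot intensities averaged over biological replicates.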

Binder	SPOT peptide array binding signal intensity
B1	32.5
B2	32

target: AgBbc1; assay: as above
Protocol: as §1

Binder	SPOT peptide array binding signal intensity
B1	2
B2	108

target: AgBem1-D1; assay: as above
Protocol: as §1

Binder	SPOT peptide array binding signal intensity
B1	60
B2	210

target: AgBzz1-D1; assay: as above
Protocol: as §1

Binder	SPOT peptide array binding signal intensity
B1	38
B2	40.5

target: AgBzz1-D2; assay: as above
Protocol: as §1

Binder	SPOT peptide array binding signal intensity
B1	29.5
B2	42

target: AgCyk3; assay: as above
Protocol: as §1

Binder	SPOT peptide array binding signal intensity
B1	10
B2	1

target: AgFus1; assay: as above
Protocol: as §1

Binder	SPOT peptide array binding signal intensity
B1	152
B2	336

target: AgHof1; assay: as above
Protocol: as §1

Binder	SPOT peptide array binding signal intensity
B1	16.5
B2	66

target: AgHse1; assay: as above
Protocol: as §1

Binder	SPOT peptide array binding signal intensity
B1	154
B2	244

target: AgLsb1; assay: as above
Protocol: as §1

Binder	SPOT peptide array binding signal intensity
B1	2.75
B2	4.25

target: AgLsb4; assay: as above
Protocol: as §1

Binder	SPOT peptide array binding signal intensity
B1	16
B2	17

target: AgMyo5; assay: as above
Protocol: as §1

Binder	SPOT peptide array binding signal intensity
B1	0.25
B2	1.5

target: AgNbp2; assay: as above
Protocol: as §1

Binder	SPOT peptide array binding signal intensity
B1	11
B2	108

target: AgRvs167; assay: as above
Protocol: as §1

Binder	SPOT peptide array binding signal intensity
B1	3.33
B2	1.67

target: AgSho1; assay: as above
Protocol: as §1

Binder	SPOT peptide array binding signal intensity
B1	15
B2	10

target: AgSla1-D1-D2; assay: as above
Protocol: as §1

Binder	SPOT peptide array binding signal intensity
B1	214
B2	14

target: AgSla1-D3; assay: as above
Protocol: as §1

Binder	SPOT peptide array binding signal intensity
B1	5.5
B2	3.75

target: CaAbp1-D1; assay: as above
Protocol: as §1

Binder	SPOT peptide array binding signal intensity
B1	502
B2	272

target: CaAbp1-D2; assay: as above
Protocol: as §1

Binder	SPOT peptide array binding signal intensity
B1	337
B2	220

target: CaBbc1; assay: as above
Protocol: as §1

Binder	SPOT peptide array binding signal intensity
B1	80.8
B2	338

target: CaBem1-D1; assay: as above
Protocol: as §1

Binder	SPOT peptide array binding signal intensity
B1	13.5
B2	79

target: CaBzz1-D1; assay: as above
Protocol: as §1

Binder	SPOT peptide array binding signal intensity
B1	110
B2	78

target: CaBzz1-D2; assay: as above
Protocol: as §1

Binder	SPOT peptide array binding signal intensity
B1	127
B2	104

target: CaCyk3; assay: as above
Protocol: as §1

Binder	SPOT peptide array binding signal intensity
B1	19
B2	16.5

target: CaFus1; assay: as above
Protocol: as §1

Binder	SPOT peptide array binding signal intensity
B1	510
B2	298

target: CaHof1; assay: as above
Protocol: as §1

Binder	SPOT peptide array binding signal intensity
B1	0.5
B2	≤ 0

target: CaHse1; assay: as above
Protocol: as §1

Binder	SPOT peptide array binding signal intensity
B1	≤ 0
B2	10

target: CaLsb1; assay: as above
Protocol: as §1

Binder	SPOT peptide array binding signal intensity
B1	≤ 0
B2	0.5

target: CaLsb4; assay: as above
Protocol: as §1

Binder	SPOT peptide array binding signal intensity
B1	3.5
B2	89.5

target: CaMyo5; assay: as above
Protocol: as §1

Binder	SPOT peptide array binding signal intensity
B1	2
B2	3.5

target: CaNbp2; assay: as above
Protocol: as §1

Binder	SPOT peptide array binding signal intensity
B1	72

target: CaRvs167; assay: as above
Protocol: as §1

Binder	SPOT peptide array binding signal intensity
B1	1.67

target: CaRvs167-3; assay: as above
Protocol: as §1

Binder	SPOT peptide array binding signal intensity
B1	40.8

target: CaSho1; assay: as above
Protocol: as §1

Binder	SPOT peptide array binding signal intensity
B1	148

target: CaSla1-D1-D2; assay: as above
Protocol: as §1

Binder	SPOT peptide array binding signal intensity
B1	11

target: CaSla1-D3; assay: as above
Protocol: as §1

Binder	SPOT peptide array binding signal intensity
B1	≤ 0

target: ScAbp1; assay: as above
Protocol: as §1

Binder	SPOT peptide array binding signal intensity
B1	19

target: ScBbc1; assay: as above
Protocol: as §1

Binder	SPOT peptide array binding signal intensity
B1	3.5

target: ScBem1-D1; assay: as above
Protocol: as §1

Binder	SPOT peptide array binding signal intensity
B1	9

target: ScBzz1-D1; assay: as above
Protocol: as §1

Binder	SPOT peptide array binding signal intensity
B1	33

target: ScBzz1-D2; assay: as above
Protocol: as §1

Binder	SPOT peptide array binding signal intensity
B1	24

target: ScCyk3; assay: as above
Protocol: as §1

Binder	SPOT peptide array binding signal intensity
B1	51

target: ScFus1; assay: as above
Protocol: as §1

Binder	SPOT peptide array binding signal intensity
B1	268

target: ScHof1; assay: as above
Protocol: as §1

Binder	SPOT peptide array binding signal intensity
B1	≤ 0

target: ScHse1; assay: as above
Protocol: as §1

Binder	SPOT peptide array binding signal intensity
B1	486

target: ScLsb1; assay: as above
Protocol: as §1

Binder	SPOT peptide array binding signal intensity
B1	≤ 0

target: ScLsb2; assay: as above
Protocol: as §1

Binder	SPOT peptide array binding signal intensity
B1	≤ 0

target: ScLsb3; assay: as above
Protocol: as §1

Binder	SPOT peptide array binding signal intensity
B1	6

target: ScLsb4; assay: as above
Protocol: as §1

Binder	SPOT peptide array binding signal intensity
B1	2

target: ScMyo3; assay: as above
Protocol: as §1

Binder	SPOT peptide array binding signal intensity
B1	1.5

target: ScMyo5; assay: as above
Protocol: as §1

Binder	SPOT peptide array binding signal intensity
B1	1

target: ScNbp2; assay: as above
Protocol: as §1

Binder	SPOT peptide array binding signal intensity
B1	62

target: ScPex13; assay: as above
Protocol: as §1

Binder	SPOT peptide array binding signal intensity
B1	4.25

target: ScRvs167; assay: as above
Protocol: as §1

Binder	SPOT peptide array binding signal intensity
B1	1.67

target: ScSho1; assay: as above
Protocol: as §1

Binder	SPOT peptide array binding signal intensity
B1	398

target: ScSla1-D1-D2; assay: as above
Protocol: as §1

Binder	SPOT peptide array binding signal intensity
B1	27

target: ScSla1-D3; assay: as above
Protocol: as §1

Binder	SPOT peptide array binding signal intensity
B1	5

target: SpAbp1-D1; assay: as above
Protocol: as §1

Binder	SPOT peptide array binding signal intensity
B1	171

target: SpBbc1; assay: as above
Protocol: as §1

Binder	SPOT peptide array binding signal intensity
B1	1.75

target: SpBzz1-D1; assay: as above
Protocol: as §1

Binder	SPOT peptide array binding signal intensity
B1	346

target: SpBzz1-D2; assay: as above
Protocol: as §1

Binder	SPOT peptide array binding signal intensity
B1	0.5

target: SpCyk3; assay: as above
Protocol: as §1

Binder	SPOT peptide array binding signal intensity
B1	14.5

target: SpHof1; assay: as above
Protocol: as §1

Binder	SPOT peptide array binding signal intensity
B1	25.2

target: SpHof1-2; assay: as above
Protocol: as §1

Binder	SPOT peptide array binding signal intensity
B1	5

target: SpHof1-3; assay: as above
Protocol: as §1

Binder	SPOT peptide array binding signal intensity
B1	386

target: SpHse1; assay: as above
Protocol: as §1

Binder	SPOT peptide array binding signal intensity
B1	119

target: SpLsb1; assay: as above
Protocol: as §1

Binder	SPOT peptide array binding signal intensity
B1	1

target: SpLsb4; assay: as above
Protocol: as §1

Binder	SPOT peptide array binding signal intensity
B1	≤ 0

target: SpMyo1; assay: as above
Protocol: as §1

Binder	SPOT peptide array binding signal intensity
B1	≤ 0

target: SpNbp2; assay: as above
Protocol: as §1

Binder	SPOT peptide array binding signal intensity
B1	33.5

target: SpPex13; assay: as above
Protocol: as §1

Binder	SPOT peptide array binding signal intensity
B1	2.5

target: SpRvs167; assay: as above
Protocol: as §1

Binder	SPOT peptide array binding signal intensity
B1	≤ 0

target: SpSla1-D1-D2; assay: as above
Protocol: as §1

Binder	SPOT peptide array binding signal intensity
B1	3

target: SpSla1-D3; assay: as above
Protocol: as §1

Binder	SPOT peptide array binding signal intensity
B1	3
